Where “and” joins values, the source holds several entries; their conditions need not be identical. Equal values may be shown once. Unmarked numbers belong to inactive results. Results filed as inconclusive are left out. Calls of active or inactive are those of the source. Unless noted, calls follow the shape of the full dose curve.

A short description of test [1]: Nuclear factor erythroid 2-related factor 2/antioxidant responsive element (Nrf2/ARE) small molecule agonists: qHTS cell viability counter screen in human keratinocytes (AID 1919968; active = well fitted curve in the direction sought with a large enough effect in the repeat runs; an effect the other way counts as inactive or inconclusive; also: nearly all actives have a fitted effect of over 55% in size). In outline: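 Cells of the KeratinoSens line were plated at 1,500 per well and left for 5 h before compound transfer from DMSO stocks. After a 23 h incubation (37 C, 5% CO2), CellTiter-Fluor was added. Signal was taken as fluorescence intensity 1 h later.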
(Quantitative high-throughput screening tests each substance at several concentrations.)

Test [2] deals with Gonadotropin-releasing hormone receptor (Homo sapiens) (UniProt P30968). As to the kind of experiment: Human gonadotropin-releasing hormone receptor (GnRHR) small molecule agonists, calcium flux assay in GnRHR-HEK293 cells (AID 1920063). Also: nearly all actives have a fitted effect of over 35% in size. The method in brief:
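Compounds dissolved in DMSO are pin-transferred onto dye-loaded GnRHR-HEK293 cells, which were seeded 18 h before at 37 C/5% CO2. Calcium signal is read as fluorescence intensity at 1 s intervals for 3 min.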
A general note: Calcium flux is commonly read through the fluorescence of an indicator in the cells.

Test [3] concerns the target KiSS-1 receptor (Homo sapiens) (UniProt Q969F8). As to the kind of experiment: Human kisspeptin (KISS1R) small molecule agonists, calcium flux assay in KISS1R-HEK293 cells (AID 1920064; active = well fitted curve in the direction sought with a large enough effect in the repeat runs; an effect the other way counts as inactive or inconclusive). In outline: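 Cell line: HEK293, stable human KISS1R. Dye loading 1 h at 37 C after 18 h culture. Read: kinetic fluorescence, 480/540 nm, 3 min at 1 s intervals.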
The nature of test [4]: G protein-coupled receptor (GPCR) small molecule agonists, calcium flux assay: HEK293 wild type cell line counter screen (AID 1920065). The method in brief:
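Tox21 10K compounds, 15 concentrations each in triplicate, pin-transferred in DMSO onto dye-loaded cells; kinetic read at 480/540 nm for 3 min, 1 s intervals.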

The nature of test [5]: p53 small molecule agonists, cell-based qHTS assay with rat liver microsomes (AID 1963578). In outline:
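p53RE-bla cells, 4,000/well, pre-incubated 5 h, then given compounds plus rat liver microsomes (0.5 mg/mL final) and NADPH (0.5 mg/mL final). Incubation 16 h at 37 C; beta-lactamase reporter read by LiveBLAzer fluorescence after 2 h at room temperature.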

Test [6] in a line: p53 small molecule agonists, cell-based qHTS assay with human liver microsomes: qHTS cell viability counter screen (AID 1963579). Also: nearly all actives have a fitted effect of over 45% in size. In outline: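 p53RE-bla cells, 4,000/well, dosed 5 hours after plating, with human liver microsomes (0.5 mg/mL final) plus NADPH (0.5 mg/mL final), 16 hours at 37 C. Viability read as CellTiter-Glo luminescence after 30 min at room temperature.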
Test [7] is described as follows: p53 small molecule agonists, cell-based qHTS assay with rat liver microsomes: qHTS cell viability counter screen (AID 1963580). Also: nearly all actives have a fitted effect of over 45% in size. The method in brief: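 Counter screen for cytotoxicity under metabolic activation: rat liver microsomes and NADPH, 0.5 mg/mL final each, added with compounds to p53RE-bla HCT-116 cells; 16 h at 37 C, then ATP luminescence read.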
Test [8] can be described thus: p53 small molecule agonists, cell-based qHTS assay: qHTS cell viability counter screen (AID 1963581). Also: nearly all actives have a fitted effect of over 45% in size. In outline: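 ATP content measured by luminescence in HCT-116 p53RE-bla cells treated 16 h at 37 C, same wells as the reporter screen.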
The nature of test [9]: p53 small molecule agonists, cell-based qHTS assay (AID 1963582; active = well fitted activation curve with a large enough effect in the signal ratio in the repeat runs, not every such curve was filed as active; the % refers to the signal ratio). The method in brief: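 16 h compound exposure (37 C) of p53 response element–bla cells, preceded by 5 h recovery at 37 C/5% CO2; read-out via LiveBLAzer B/G FRET substrate, 2 h RT, fluorescence intensity.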
For test [10], the target named is 5-hydroxytryptamine receptor 2A (Homo sapiens) (UniProt P28223). As to the kind of experiment: 5-hydroxytryptamine receptor 2A (HTR2A) small molecule antagonists, cell-based qHTS assay (AID 1963586). Also: nearly all actives have a fitted effect of over 45% in size. The method in brief: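 CHO cells stably expressing human HTR2A were plated for 18 h at 37 C, then loaded with calcium dye for 1 h. Compounds were preincubated 5 min at room temperature before DOI (4 nM solution) was added. Kinetic fluorescence was read for 3 min.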

For test [11] the target is unchanged. As to the kind of experiment: 5-hydroxytryptamine receptor 2A (HTR2A) small molecule agonists, cell-based qHTS assay (AID 1963587). Also: nearly all actives have a fitted effect of over 30% in size. The method in brief: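 HTR2A-CHO cells, plated 18 h at 37 C/5% CO2, dye-loaded 1 h at 37 C; compounds in DMSO added by pin tool (agonist mode). Intracellular calcium flux read as kinetic fluorescence on FDSS over 2 min at 1 s intervals.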

In test [12] the target is Muscarinic acetylcholine receptor M1 (Homo sapiens) (UniProt P11229). As to the kind of experiment: Cholinergic receptor muscarinic 1 (CHRM1) small molecule antagonists, cell-based qHTS assay (AID 1963588). Also: nearly all actives have a fitted effect of over 40% in size. The method in brief: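 Compounds were tested at 15 concentrations in three independent runs. Dye-loaded CHRM1-CHO cells were exposed 5 min at room temperature before stimulation by acetylcholine added at 50nM. Intracellular calcium was read kinetically on FDSS for 3 min.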

For test [13] the target is unchanged. As to the kind of experiment: Cholinergic receptor muscarinic 1 (CHRM1) small molecule agonists, cell-based qHTS assay (AID 1963589). Also: nearly all actives have a fitted effect of over 35% in size. In outline: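 Homogeneous fluorescence calcium flux, agonist mode. Human M1-expressing CHO cells; compound dosed at 15 concentrations, three independent runs; signal sampled every 1 sec.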
Test [14] can be described thus: cAMP Responsive Elements (CRE) small molecule agonists, cell-based qHTS assay (AID 1963590). The method in brief: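 HEK 293T cells stably bearing CRE-bla were plated at 2,000 cells per well and rested 18 h. Compounds, positive controls or DMSO were added for 3 h at 37 C. LiveBLAzer B/G substrate was then loaded for 2 h at room temperature.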
The nature of test [15]: cAMP Responsive Elements (CRE) small molecule antagonists, cell-based qHTS assay (AID 1963591; active = well fitted inhibition curve with a large enough effect in the signal ratio in the repeat runs, not every such curve was filed as active; the % refers to the signal ratio). The method in brief:
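First, CRE-bla HEK293T cells settled 18 h at 37 C. Next, compound and 0.25 uM final NKH477 were applied for 3 h. Last, LiveBLAzer B/G substrate was loaded for 2 h at room temperature.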

Test [16] addresses Beta-2 adrenergic receptor (Homo sapiens) (UniProt P07550). As to the kind of experiment: Adrenergic beta2 receptor (ADRB2) small molecule antagonists, cell-based qHTS assay (AID 1963592). Also: series mostly up to about 92 µM; nearly all actives have a fitted effect of over 50% in size. The method in brief: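 Assay format: CHO-ADRB2 cells, 18-20hr seeding at 37C/5% CO2, then compound plus 1nM isoproterenol agonist mix for 0.5hr RT. Homogeneous time-resolved fluorescence cAMP detection after 1hr, expressed as 665/615 nm ratio.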

Test [17] concerns the target D(2) dopamine receptor (Homo sapiens) (UniProt P14416). As to the kind of experiment: Dopamine D2 receptor (DRD2) small molecule agonists, cell-based qHTS assay (AID 1963594). Also: nearly all actives have a fitted effect of over 35% in size. The method in brief:
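HEK293 cells stably expressing DRD2 were cultured 24 h at 37 C, then given Ro20-1724 (0.1 mM final) and compounds for 10 min at room temperature. NKH477 (200nM) was then added for 30 min. cAMP was read by HTRF.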

The target is the same in test [18]. As to the kind of experiment: Dopamine D2 receptor (DRD2) small molecule antagonists, cell-based qHTS assay (AID 1963595; active = well fitted inhibition curve with a large enough effect in the signal ratio in the repeat runs, with a control signal flat; the % refers to the signal ratio; also: potency is read from the fitted curve at half-maximal effect). The method in brief:
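Stable D2 receptor HEK293 line, 24 h after seeding. Compound preincubated 10 min, then quinpirole (12 nM) with forskolin analogue NKH477 (200 nM), 30 min, room temperature. Detection by time-resolved FRET of cAMP.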

A short description of test [19]: p53 small molecule agonists, cell-based qHTS assay with human liver microsomes (AID 1963577). The method in brief: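 p53RE-bla cells, 4,000/well, compound added after 5 h, with human liver microsomes 0.5 mg/mL and NADPH 0.5 mg/mL final; 16 h at 37 C, then LiveBLAzer 2 h RT, fluorescence.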
Test [20] has as its target Beta-2 adrenergic receptor (Homo sapiens) (UniProt P07550). As to the kind of experiment: Adrenergic beta2 receptor (ADRB2) small molecule agonists, cell-based qHTS assay (AID 1963593).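 Also: CHO cells stably overexpressing human ADRB2.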 In outline: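 CHO cells stably over-expressing ADRB2 were plated overnight at 37C, then dosed with compounds plus a stimulation mix containing 100uM IBMX and 25uM Ro-20-1724 for 0.5hr at room temperature. cAMP was measured by HTRF competition, 1hr.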
% is scaled to controls: 0 for no effect and ±100 for the full control effect.

Chain of 5-hydroxytryptamine receptor 2A (Homo sapiens) (P28223 whole entry, looked up): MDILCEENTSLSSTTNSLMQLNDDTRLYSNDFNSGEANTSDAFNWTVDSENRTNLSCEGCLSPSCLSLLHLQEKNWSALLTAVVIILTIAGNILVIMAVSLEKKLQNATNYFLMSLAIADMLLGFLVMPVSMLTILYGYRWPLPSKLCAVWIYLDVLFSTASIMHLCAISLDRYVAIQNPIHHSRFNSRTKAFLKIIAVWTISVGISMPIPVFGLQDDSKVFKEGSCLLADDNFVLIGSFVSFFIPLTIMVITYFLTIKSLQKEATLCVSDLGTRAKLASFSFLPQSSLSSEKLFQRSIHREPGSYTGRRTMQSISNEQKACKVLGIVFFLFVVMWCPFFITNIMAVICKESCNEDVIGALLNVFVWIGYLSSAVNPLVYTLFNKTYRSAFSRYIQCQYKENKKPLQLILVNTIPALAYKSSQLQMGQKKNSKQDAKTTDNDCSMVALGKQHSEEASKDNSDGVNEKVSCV
Chain of D(2) dopamine receptor (Homo sapiens) (P14416 whole entry, looked up): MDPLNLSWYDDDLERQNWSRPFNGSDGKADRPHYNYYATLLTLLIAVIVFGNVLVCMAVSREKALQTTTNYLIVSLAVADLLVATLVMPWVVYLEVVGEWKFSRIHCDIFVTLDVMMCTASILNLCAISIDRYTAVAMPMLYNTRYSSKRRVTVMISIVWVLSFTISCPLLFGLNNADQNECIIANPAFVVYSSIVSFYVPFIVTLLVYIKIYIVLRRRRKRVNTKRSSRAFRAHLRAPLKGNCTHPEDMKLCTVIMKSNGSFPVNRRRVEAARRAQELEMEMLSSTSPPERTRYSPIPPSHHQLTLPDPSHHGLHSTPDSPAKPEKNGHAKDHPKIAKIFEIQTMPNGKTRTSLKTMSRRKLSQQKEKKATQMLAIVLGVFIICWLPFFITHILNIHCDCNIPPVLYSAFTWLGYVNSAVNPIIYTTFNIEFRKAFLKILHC
Chain of KiSS-1 receptor (Homo sapiens) (Q969F8 whole entry, looked up): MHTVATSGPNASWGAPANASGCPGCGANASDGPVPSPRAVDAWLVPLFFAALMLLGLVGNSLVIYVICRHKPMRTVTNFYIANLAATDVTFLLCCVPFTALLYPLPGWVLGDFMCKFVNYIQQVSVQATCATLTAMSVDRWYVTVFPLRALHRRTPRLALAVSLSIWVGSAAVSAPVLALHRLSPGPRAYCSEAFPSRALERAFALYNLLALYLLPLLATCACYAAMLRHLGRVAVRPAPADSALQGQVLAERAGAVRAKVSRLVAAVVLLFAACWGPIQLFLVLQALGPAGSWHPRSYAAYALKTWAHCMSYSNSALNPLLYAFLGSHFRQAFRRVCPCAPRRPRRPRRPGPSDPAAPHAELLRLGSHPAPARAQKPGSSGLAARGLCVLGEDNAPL
Chain of Muscarinic acetylcholine receptor M1 (Homo sapiens) (P11229 whole entry, looked up): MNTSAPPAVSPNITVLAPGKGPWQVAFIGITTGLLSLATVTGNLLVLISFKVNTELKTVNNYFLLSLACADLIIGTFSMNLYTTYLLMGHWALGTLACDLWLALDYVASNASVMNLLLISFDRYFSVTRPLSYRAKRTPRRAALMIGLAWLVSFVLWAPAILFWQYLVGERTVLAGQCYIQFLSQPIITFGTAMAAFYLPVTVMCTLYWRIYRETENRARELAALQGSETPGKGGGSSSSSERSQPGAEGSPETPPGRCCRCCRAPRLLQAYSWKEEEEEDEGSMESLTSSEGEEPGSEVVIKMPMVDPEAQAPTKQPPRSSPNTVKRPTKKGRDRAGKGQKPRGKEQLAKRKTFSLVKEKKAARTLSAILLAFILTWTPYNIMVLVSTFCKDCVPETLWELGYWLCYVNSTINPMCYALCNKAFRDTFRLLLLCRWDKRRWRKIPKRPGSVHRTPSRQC
Chain of Beta-2 adrenergic receptor (Homo sapiens) (P07550 whole entry, looked up): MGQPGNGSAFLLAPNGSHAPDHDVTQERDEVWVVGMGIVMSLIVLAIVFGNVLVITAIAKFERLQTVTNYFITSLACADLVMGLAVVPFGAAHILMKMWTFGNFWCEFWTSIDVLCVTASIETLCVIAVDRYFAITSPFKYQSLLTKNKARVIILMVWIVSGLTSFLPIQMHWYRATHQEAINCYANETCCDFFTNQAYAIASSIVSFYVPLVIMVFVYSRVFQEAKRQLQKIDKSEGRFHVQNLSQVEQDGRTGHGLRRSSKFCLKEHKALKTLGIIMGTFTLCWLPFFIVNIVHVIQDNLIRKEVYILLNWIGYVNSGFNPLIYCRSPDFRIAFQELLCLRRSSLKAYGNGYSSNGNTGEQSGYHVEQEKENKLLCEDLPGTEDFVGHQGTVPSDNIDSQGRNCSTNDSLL
Chain of Gonadotropin-releasing hormone receptor (Homo sapiens) (P30968 whole entry, looked up): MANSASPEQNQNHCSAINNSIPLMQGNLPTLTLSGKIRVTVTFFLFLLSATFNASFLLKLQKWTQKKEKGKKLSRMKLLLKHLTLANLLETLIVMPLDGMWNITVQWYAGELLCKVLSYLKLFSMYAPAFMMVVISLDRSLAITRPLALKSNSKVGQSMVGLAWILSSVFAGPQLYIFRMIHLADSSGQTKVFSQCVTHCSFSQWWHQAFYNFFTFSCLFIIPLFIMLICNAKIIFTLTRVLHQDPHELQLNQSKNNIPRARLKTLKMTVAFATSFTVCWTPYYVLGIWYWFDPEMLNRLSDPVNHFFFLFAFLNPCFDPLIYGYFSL

`O=C(O)CC(C(=O)O)C(CC(=O)O)C(=O)O` (stereo unspecified): the Potency result in [1], in test [2], in [3], in test [4], in test [5] and in test [6] was “inactive” each time. Also, the Potency entry in test [7], in test [8], in test [9], in test [10], in [11] and in test [12] was “inactive” each time. The Potency entry in [13], in test [14], in test [15], in test [16], in [17] and in test [18] was “inactive” throughout.

`CNC[C@H](O)c1cccc(O)c1`: the Potency result in [1], in [2], in [3], in test [4], in [19] and in [5] was “inactive” in each case. The Potency result in [6], in [8], in [9], in [10], in [11] and in [12] was “inactive” in each case. Further, the Potency result in test [13], in [15], in [16] and in [17] was “inactive” in each case. Also, the Potency in [18] was 61.1 µM (active) and 29.8 µM (active).

In the case of `O=C(O)Cn1c(=O)n(Cc2ccc(Br)cc2F)c(=O)c2ccc(Cl)cc21`, the Potency result in [1], in test [2], in test [4], in test [19], in test [5] and in [6] was “inactive” in each case. For the same compound, the Potency entry in test [7], in test [8], in test [9], in test [10], in [11] and in test [12] was “inactive” in each case. Further, the Potency entry in test [13], in test [14], in [15], in [16], in [20] and in test [17] was “inactive” each time. In [18], the Potency result is “inactive”.

For `NS(=O)(=O)c1cc2c(cc1Cl)NC=NS2(=O)=O`, the Potency entry in [1], in test [2], in test [3], in test [4], in test [19] and in [5] was “inactive” in each case. The Potency entry in test [6], in test [8], in test [9], in [10], in test [11] and in test [12] was “inactive” each time. Also, the Potency result in [14], in test [15], in test [16], in test [20], in test [17] and in [18] was “inactive” throughout.

Take `CCCN(CCC)C(=O)SCC`: the Potency result in [1], in test [2], in test [3], in test [19], in test [5] and in [6] was “inactive” each time. Moreover, the Potency entry in [7], in [8], in test [9], in test [10], in [11] and in test [12] was “inactive” in each case. The Potency result in [13], in [14], in [15], in test [16], in test [20] and in test [17] was “inactive” each time. The Potency result in test [18] was “inactive”.

Turning to `CCCCOC(=O)c1ccc(O)cc1`, the Potency entry in test [1], in test [2], in [4], in [19], in [5] and in test [6] was “inactive” in each case. Besides, the Potency result in test [7], in [8], in [9], in test [10], in [11] and in test [12] was “inactive” throughout. Besides, the Potency entry in [13], in test [14], in test [15], in [16], in test [20] and in [17] was “inactive” in each case. Moreover, the Potency entry in test [18] is “inactive”.

For `Oc1ccccc1`, the Potency entry in [1], in test [2], in [3], in test [4], in test [5] and in [6] was “inactive” in each case. The Potency result in [7], in test [8], in test [9], in test [15], in [16] and in test [20] was “inactive” each time. In addition, the Potency result in test [17] and in test [18] was “inactive” in each case.

With `O=C(O)c1cn(-c2ccc(F)cc2)c2cc(N3CCNCC3)c(F)cc2c1=O`, the Potency result in test [1], in test [2], in [3], in test [4], in test [19] and in test [5] was “inactive” in each case. Also, the Potency result in [6], in [7], in test [9] and in test [18] was “inactive” in each case. Also, the activity change, negative = inhibition in test [16] is 3.86% [at 19 µM]. Besides, the activation in test [20] was -25.8% [at 19 µM].

These data come from PubChem BioAssay (Tox21).
